Test results: PubChem BioAssay (Tox21)
Records with an inconclusive call do not appear. Activity calls are given as the source filed them. Unless noted, the call rests on the fitted dose curve; in most records, active means well fitted curve in the direction sought with a large enough effect in the repeat runs; inconclusive means weak or mixed curves; inactive means no such curve, though single readings can be large; an effect the other way counts as inactive or inconclusive.

Tests used:
[1] = A CellTox Green Cytotoxicity Assay to monitor cytotoxicity in HepG2 cells - 16 hour (AID 1224876); further: nearly all actives have a fitted effect of over 45% in size
How it was run: (§1)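 Cytotoxicity was tracked as dead-cell DNA fluorescence in HepG2 cells treated with test compounds at 37 C; each time-point value comes from one kinetic series spanning 0, 8, 16, 24, 32 and 40 h.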

[2] = qHTS RealTime-Glo MT Cell Viability Assay in HepG2 cells - 32 hour (AID 1224877); further: nearly all actives have a fitted effect of over 55% in size
How it was run: (§2)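 Tox21 10K library screened in qHTS format on HepG2 cells carrying RealTime-Glo reagents. Compounds were added after a 5 h preincubation, and the luminescent signal from continuous culture was measured repeatedly during 40 h treatment.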

[3] = A CellTox Green Cytotoxicity Assay to monitor cytotoxicity in HepG2 cells - 24 hour (AID 1224878); further: nearly all actives have a fitted effect of over 45% in size
How it was run: as §1

[4] = A CellTox Green Cytotoxicity Assay to monitor cytotoxicity in HepG2 cells - 40 hour (AID 1224879); further: nearly all actives have a fitted effect of over 40% in size
How it was run: as §1

[5] = qHTS RealTime-Glo MT Cell Viability Assay in HEK293 cells - 0 hour (AID 1224880); further: top concentration of the series differs between compounds; nearly all actives have a fitted effect of over 45% in size
How it was run: (§3)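 Kinetic, non-lysing viability readout. Seed HEK293 (600/well) with reagent, incubate 5 h at 37 C/5% CO2, pin 23 nL compound in DMSO, incubate at 37 C, read luminescence at 0, 8, 16, 24, 32, 40 h.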

[6] = A CellTox Green Cytotoxicity Assay to monitor cytotoxicity in HepG2 cells - 0 hour (AID 1224882); further: nearly all actives have a fitted effect of over 35% in size
How it was run: as §1

[7] = A CellTox Green Cytotoxicity Assay to monitor cytotoxicity in HepG2 cells - 32 hour (AID 1224883); further: nearly all actives have a fitted effect of over 50% in size
How it was run: as §1

[8] = A CellTox Green Cytotoxicity Assay to monitor cytotoxicity in HEK293 cells - 8 hour (AID 1224884); further: nearly all actives have a fitted effect of over 35% in size
How it was run: (§4)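 Real-time, in one plate: 600 HEK293 cells/well with dead-cell DNA dye, pinned compound after 5 h, 37 C incubation over 40 h; viable cells give no appreciable fluorescence.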

[9] = qHTS RealTime-Glo MT Cell Viability Assay in HepG2 cells - 16 hour (AID 1224885); further: nearly all actives have a fitted effect of over 50% in size
How it was run: as §2

[10] = qHTS RealTime-Glo MT Cell Viability Assay in HEK293 cells - 24 hour (AID 1224886); further: top concentration of the series differs between compounds; nearly all actives have a fitted effect of over 50% in size
How it was run: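 Luminescence generated by NanoLuc from substrate produced by living HEK293 cells served as the viability signal. Each value reflects the reading at its stated time point during continuous 40 h compound exposure at 37 C.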

[11] = qHTS RealTime-Glo MT Cell Viability Assay in HEK293 cells - 8 hour (AID 1224887); further: top concentration of the series differs between compounds; nearly all actives have a fitted effect of over 50% in size
How it was run: as §3

[12] = qHTS RealTime-Glo MT Cell Viability Assay in HepG2 cells - 0 hour (AID 1224889); further: nearly all actives have a fitted effect of over 50% in size
How it was run: as §2

[13] = A CellTox Green Cytotoxicity Assay to monitor cytotoxicity in HepG2 cells - 8 hour (AID 1224890); further: nearly all actives have a fitted effect of over 45% in size
How it was run: as §1

[14] = qHTS assay to identify small molecule antagonists of the estrogen receptor alpha (ER-alpha) signaling pathway using the BG1 cell line in the presence of 0.1 nM 17-beta-estradiol - cell viability counter screen (AID 1259241); further: nearly all actives have a fitted effect of over 40% in size
How it was run: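 VM7Luc4E2, 4,000 cells/well, phenol red-free medium + 10% charcoal-stripped FBS; 24 hr plating; cpd + 0.1 nM E2 final, 22 hr 37C/5% CO2; CellTiter-Fluor 30 min, fluorescence.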

[15] = qHTS assay to identify small molecule antagonists of the androgen receptor (AR) signaling pathway using the MDA cell line in the presence of 0.5 nM R1881 - cell viability counter screen (AID 1259242); further: nearly all actives have a fitted effect of over 45% in size
How it was run: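 Cells seeded at 3,000/well and allowed 5 hr at 37C, 0% CO2 before compound transfer and R1881 (0.5 nM final) addition; 16 hr later, live-cell protease fluorescence indicated cytotoxicity.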

[16] = target: Estrogen receptor (Homo sapiens) (UniProt P03372); assay: qHTS assay to identify small molecule antagonists of the estrogen receptor alpha (ER-alpha) signaling pathway using the BG1 cell line in the presence of 0.1 nM 17-beta-estradiol (AID 1259244); further: nearly all actives have a fitted effect of over 50% in size
How it was run: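 Luciferase signal from VM7Luc4E2 ERE-reporter cells, co-dosed with test compound and 0.1 nM final 17beta-estradiol for 22 h, read with ONE-Glo.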

[17] = A CellTox Green Cytotoxicity Assay to monitor cytotoxicity in HEK293 cells - 16 hour (AID 1224888); further: nearly all actives have a fitted effect of over 35% in size
How it was run: as §4

[18] = A CellTox Green Cytotoxicity Assay to monitor cytotoxicity in HEK293 cells - 32 hour (AID 1224881); further: nearly all actives have a fitted effect of over 40% in size
How it was run: as §4

[19] = target: Androgen receptor (Homo sapiens) (UniProt P10275); assay: qHTS assay to identify small molecule antagonists of the androgen receptor (AR) signaling pathway using the MDA cell line in the presence of 0.5 nM R1881 (AID 1259243); further: nearly all actives have a fitted effect of over 50% in size
How it was run: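 Luminescence from an AR/GR-responsive MMTV-luciferase construct in MDA-kb2 breast carcinoma cells, read 30 min after ONE-Glo, following 16 hr co-treatment with compounds and 0.5 nM R1881.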

[20] = qHTS assay to identify small molecule phospholipidosis (PLD) inducers (AID 1259344; active means well fitted curve in the direction sought with a large enough effect; an effect the other way counts as inactive or inconclusive)
How it was run: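 Image-based: LipidTOX Red pit count/intensity per well and per cell; HepG2, 24 h compound at 37 C, PFA fixation, Hoechst counterstain.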

Measured: Potency

Estrogen receptor (Homo sapiens), sequence (P03372 whole entry, looked up): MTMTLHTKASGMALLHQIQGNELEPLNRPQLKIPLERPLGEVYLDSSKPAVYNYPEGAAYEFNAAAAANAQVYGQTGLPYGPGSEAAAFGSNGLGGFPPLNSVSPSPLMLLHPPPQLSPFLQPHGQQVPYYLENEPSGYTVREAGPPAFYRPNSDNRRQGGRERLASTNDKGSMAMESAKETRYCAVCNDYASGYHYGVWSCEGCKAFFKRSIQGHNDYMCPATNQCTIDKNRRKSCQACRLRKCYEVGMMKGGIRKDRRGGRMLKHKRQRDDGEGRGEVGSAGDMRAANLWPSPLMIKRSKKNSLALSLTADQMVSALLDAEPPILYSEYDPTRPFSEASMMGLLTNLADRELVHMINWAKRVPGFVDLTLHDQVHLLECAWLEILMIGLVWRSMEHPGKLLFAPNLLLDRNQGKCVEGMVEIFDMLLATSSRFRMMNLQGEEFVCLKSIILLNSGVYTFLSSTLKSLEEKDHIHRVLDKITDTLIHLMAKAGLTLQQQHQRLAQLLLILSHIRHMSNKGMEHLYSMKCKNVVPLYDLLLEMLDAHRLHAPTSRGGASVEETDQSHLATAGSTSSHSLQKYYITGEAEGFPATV
Androgen receptor (Homo sapiens), sequence (P10275 whole entry, looked up): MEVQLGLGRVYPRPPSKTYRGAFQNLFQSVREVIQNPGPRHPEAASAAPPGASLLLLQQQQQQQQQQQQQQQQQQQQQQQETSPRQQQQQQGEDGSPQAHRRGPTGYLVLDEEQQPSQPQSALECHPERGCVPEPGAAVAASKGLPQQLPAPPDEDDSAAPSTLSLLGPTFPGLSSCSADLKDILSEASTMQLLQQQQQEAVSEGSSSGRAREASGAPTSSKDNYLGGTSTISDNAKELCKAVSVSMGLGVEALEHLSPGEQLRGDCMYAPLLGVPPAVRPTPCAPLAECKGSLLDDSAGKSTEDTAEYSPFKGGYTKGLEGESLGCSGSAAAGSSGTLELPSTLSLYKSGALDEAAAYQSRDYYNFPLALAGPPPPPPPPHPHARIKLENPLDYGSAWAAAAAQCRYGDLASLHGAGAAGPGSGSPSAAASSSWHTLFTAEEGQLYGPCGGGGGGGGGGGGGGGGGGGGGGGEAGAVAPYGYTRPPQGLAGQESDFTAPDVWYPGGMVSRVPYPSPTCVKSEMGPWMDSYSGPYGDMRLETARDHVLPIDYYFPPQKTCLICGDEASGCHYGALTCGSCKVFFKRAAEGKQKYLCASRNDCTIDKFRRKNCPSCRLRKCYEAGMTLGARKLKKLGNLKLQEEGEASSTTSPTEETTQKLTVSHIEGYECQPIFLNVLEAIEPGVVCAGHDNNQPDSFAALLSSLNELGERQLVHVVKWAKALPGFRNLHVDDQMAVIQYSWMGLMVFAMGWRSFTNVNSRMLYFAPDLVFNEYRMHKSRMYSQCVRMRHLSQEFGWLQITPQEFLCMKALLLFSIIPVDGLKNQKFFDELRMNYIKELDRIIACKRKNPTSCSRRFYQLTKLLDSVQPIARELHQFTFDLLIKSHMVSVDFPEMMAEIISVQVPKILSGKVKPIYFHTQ

CCC(O)C(C)(C)C (configuration not stated)
not listed: [17] | [18] | [19] | [20]
inactive: all other assays above

CC(C)COC(=O)/C=C/c1ccccc1
not listed: [3] | [4] | [7] | [13] | [18] | [19] | [20]
inactive: all other assays above

COC(OC)C(C)c1ccccc1 (configuration not stated)
not listed: [5] | [10] | [13] | [14] | [20]
inactive: all other assays above

C=C(C)C(=O)OC1CC(C)CC(C)(C)C1 (configuration not stated)
not listed: [1] | [4] | [7] | [16] | [19] | [20]
inactive: all other assays above

Oc1ccccc1Cc1ccccc1O
inactive: [1] | [2] | [5] | [18] | [6] | [8] | [9] | [17] | [12] | [15]

CCCCCCCC/C=C\CCCCCCCC(=O)OC[C@@H](O)[C@H]1OC[C@H](O)[C@H]1O
not listed: [5] | [14] | [19]
inactive: all other assays above

O=C(Oc1ccccc1C(=O)O)c1ccccc1O
not listed: [5] | [14] | [16] | [19]
inactive: all other assays above

C1=CCC(c2ccccc2)CC1 (configuration not stated)
not listed: [5] | [8] | [16] | [19] | [20]
inactive: all other assays above

O=S(=O)(O)c1cc(O)ccc1O
inactive: [2] | [5] | [18] | [6] | [8] | [9] | [11] | [17] | [12] | [13]

CCCCC(CC)COC(=O)c1ccccc1 (configuration not stated)
not listed: [5] | [10] | [19] | [20]
inactive: all other assays above
